# Source: PubChem BioAssay (National Center for Advancing Translational Sciences (NCATS))
# Compounds with a hit are over-represented: about 9.4% of the library has one in this group of screens.
# Pf growth 96h – Primary qHTS for delayed death inhibitors of the malarial parasite plastid, 96 hour incubation; P. falciparum luciferase reporter growth, 96 h; Potency, µM (doses to about 28.7 µM), for inactives: at the highest dose activity change, negative = inhibition, most hits filed as inhibitors; actives 6.9% (n = 320,000); AID 504834, 2011; further: on the % scale 0 is the no-effect control and ±100 the full control effect
#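 Erythrocytes infected with luciferase-expressing P. falciparum were dispensed at 2% hematocrit and 0.05% parasitemia (final), then incubated with compounds 96 hours at 37 C in 5% CO2. Luminescence after detection reagent addition reported growth.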
# AMA1-RON2 inh – qHTS for Inhibitors of AMA1-RON; Towards Development of Antimalarial Drug Lead: Primary Screen; Plasmodium falciparum AMA1 (3D7) - RON2 peptide interaction; AlphaScreen AMA1-biotinylated RON2 peptide binding; Potency, µM (doses to about 58.2 µM), inactives show at the top dose activity change, negative = inhibition, actives largely listed as inhibitors; actives 0.2% (n = 360,000); AID 720542, 2013;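 further: 0% = vehicle wells and -100% = peptide control; nearly all actives have a fitted effect of over 45% in size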
#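 AMA1 (3D7) with his tag at 25 nM final met compounds first, then biotinylated RON2 peptide at 25 nM; detection used donor plus acceptor beads, 10 µg/mL apiece, read by AlphaScreen after 30 min at room temperature.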
# Pf growth 48h – Primary qHTS for delayed death inhibitors of the malarial parasite plastid, 48 hour incubation | Potency, µM (highest dose often 28.7 µM), inactives show top-dose activity change, negative = inhibition, actives largely listed as inhibitors | actives 5.9% (n = 310,000) | AID 504832, 2011 | P. falciparum luciferase growth in erythrocytes, 48 h; further: on the % scale 0 is the no-effect control and ±100 the full control effect
#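 Luminescence readout; reporter = integrated firefly luciferase in P. falciparum. RBC culture at 2% hematocrit, 0.1% parasitemia final, 37 C/5% CO2; decreased signal taken as growth inhibition.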
# SARS PLpro yeast – qHTS of Yeast-based Assay for SARS-CoV PLP | Potency, µM (highest dose often 32.9 µM), for inactives: at the highest dose activity, positive = growth rescue, actives largely listed as activators | S. cerevisiae expressing SARS-CoV PLpro, growth rescue | actives 0.19% (n = 330,000); calls by dose curve; further: 0% is about no effect; nearly all actives have a fitted effect of over 55% in size
# * = called active by the depositor; ? = inconclusive; . = no result shown; [ ] = another dose, or the depositor's remark. Unless noted, the call rests on the fitted dose curve; in most records, active means well fitted curve in the direction sought with a large enough effect; inconclusive means small, poorly fitted or top-dose-only effect, or another doubt; inactive means no such curve, though single readings can be large; an effect the other way counts as inactive or inconclusive. Potency means the concentration at half of the fitted maximal effect.
SMILES,Pf growth 96h,AMA1-RON2 inh,Pf growth 48h,SARS PLpro yeast
Fc1ccc(C2=CCN(C(c3ccc(Cl)cc3)c3nnnn3Cc3ccccc3)CC2)cc1 (stereo unspecified),-22%,-6%,12µM*,-10%
CC(C)N1C(=O)c2ccccc2C1C(=O)NC1CCCCCC1 (stereo unspecified),0.74µM*,23%,-15%,7%
Cc1ccc(S(=O)(=O)N(C)C)cc1NC(=O)COC(=O)C1CC(=O)N(c2ccc3c(c2)OCCO3)C1 (stereo unspecified),65%,-20%,23%,1%
Nc1ccc(N=Nc2ccccc2)c2cccnc12,14%,20µM*,50%,-4%
Cc1ccc2nc3c(cc(C(N)=S)c(=N)n3CCCOC(C)C)c(=O)n2c1,1.5µM*,4%,12µM*,-2%
NC(=O)NC(=O)COC(=O)c1ccccc1OCc1ccc(F)cc1,75%,-1%,8%,0%
COc1ccc(CCn2c(N)c(C(=O)NCc3ccco3)c3nc4ccccc4nc32)cc1,-21%,46%,?,-41%
C#CCOCCOCCOCCNc1nc(N2CCN(C(=O)C(Cc3ccc(O)cc3)n3cc(C(N)C(C)CC)nn3)CC2)nc(N2CCN(C(=O)C(Cc3ccc(O)cc3)n3cc(C(N)C(C)CC)nn3)CC2)n1 (stereo unspecified),9.3µM*,-5%,9.3µM*,-2%
O=C(c1ccccc1)N1CCCC(c2ccc(Cl)cc2)=N1,9.3µM*,-6%,15µM*,-32%
CCN(CC)C(=S)NC(=O)C12CC3CC(CC(C3)C1)C2,84%,21%,-24%,6%
CCNCC(=O)N1c2ccccc2CCc2ccc(NC(=O)OC(C)C)cc21,-33%,52%,12µM*,-3%
Cc1[nH]n(-c2ccccc2)c(=O)c1N=Nc1nccs1,?,30%,.,-30%
Cc1cc(NC(=O)c2ccccc2)n(-c2ccccc2)n1,1.9µM*,5%,-6%,0%
CC(=O)c1cc(Cl)ccc1OCC(=O)Nc1cccc(S(=O)(=O)N2CCCC2)c1,3.7µM*,-1%,?,7%
CN(C)c1ccc(CN2CCCCC2)cc1,3%,17%,.,2%
O=c1nc(-c2ccccc2)n(-c2ccc(Cl)cc2)[nH]1,26%,3%[2.32 µM],0%,-12%
O=C(CSc1nc2nc3c(cc2c(=O)n1-c1ccccc1)CCCC3)Nc1cccc2ccccc12,5.9µM*,12%,5.9µM*,14%
Cc1ccc(CSc2nc3ccncc3[nH]2)cc1,?,0%,.,-20%
O=S(=O)(NCCCc1ccccc1)c1ccc(F)c(F)c1,48%,19%,54%,-1%
COc1ccccc1Nc1nnc(SCC(=O)N2CC(=O)Nc3ccccc32)s1,7.4µM*,8%[11.6 µM],?,5%
CCOC(=O)c1ccc(NC(=O)c2ccccc2[N+](=O)[O-])cc1,9%,11%,46%,-21%
CCN(CC)c1ccc(N=Cc2ccccc2[N+](=O)[O-])cc1,-104%,18µM*,2.3µM*,14%
Fc1cccc(NC(=S)NNc2c3ccccc3nc3ccccc23)c1,1%,?,2.1µM*,0%
CCCn1c(N)c(C(=O)CSc2nnc(Cc3ccccc3)o2)c(=O)n(C)c1=O,?,1%,8.3µM*,8%
Cc1cc(C)cc(N(CC(=O)O)S(=O)(=O)c2c(C)noc2C)c1,.,-8%,9%,1%
SMILES,Pf growth 96h,AMA1-RON2 inh,Pf growth 48h,SARS PLpro yeast
CCOc1ccc(N(CC(=O)Nc2ccccc2C)S(=O)(=O)c2c(C)noc2C)cc1,?,-3%,.,1%
c1ccc2c(CN3CCN(C4CCCCC4)CC3)c[nH]c2c1,12µM*,4%,6.6µM*,-7%
Cn1cccc1CNCCc1ccccc1,41%,.,12%,-2%
Cc1ccc(C(=O)Nc2cccc(C(F)(F)F)c2)cc1NC(=O)c1nccn1C,60%,77%,17%,-4%
CCN(CC(=O)NCc1cccs1)C(=O)COc1cccc(C(F)(F)F)c1,?,5%,?,-3%
COc1ccc(S(=O)(=O)N2CCCCC2)cc1NC(=O)Cc1c[nH]c2ccccc12,8.3µM*,-8%,?,-11%
CCN(CC)S(=O)(=O)c1ccc2c(c1)c(C(=O)O)cn2C,6.6µM*,0%,8%,6%
Cc1ccccc1OCC(=O)NC(=S)Nc1cccc2cc(O)ccc12,33%,57%,37%,-1%
O=C(Nc1ccccn1)C12CC3CC(CC(C3)C1)C2,.,-4%,13µM*,-4%
CC1CCN(CCNC(=O)C2CCCN(c3ncnc4c3nc3n4CCCCC3)C2)CC1 (stereo unspecified),2.9µM*,-7%,-8%,4%
CCCN1CCN(C(=O)Nc2ccc(C(=O)OCC)cc2)CC1,-29%,-1%,.,2%
Cc1ccccc1-n1nc2c(c1NC(=O)c1c(-c3ccccc3Cl)noc1C)CSC2,?,-13%,12µM*,10%
CCOC(=O)CCSc1nc2c(c(C(F)(F)F)c1C#N)CCC2,-27%,51%,9.3µM*,-14%
COc1ccc(C(=O)Nc2c(C)ccc3nsnc23)cc1[N+](=O)[O-],36%,12%,30%,-3%
CN(C(=O)c1cc(COc2ccc(F)cc2Cl)on1)C1CCOC1 (stereo unspecified),.,8%,.,.
Cc1ccc2nc3c(cc(C(=O)NCCN4CCOCC4)c(=N)n3CCCN3CCOCC3)c(=O)n2c1,?,2%,12µM*,-1%
COc1cc(OC)cc(-c2nnc(SCC(=O)N(C(C)C)C(C)C)o2)c1,65%,1%,7.4µM*,1%
COc1ccc(CC(=O)NC(C)CCc2ccccc2)cc1OC (stereo unspecified),6%,0%,-12%,-1%
CCOc1cc2c(cc1OCC)-n1cccc1C(c1cccc(F)c1)NC2 (stereo unspecified),9.3µM*,?,13µM*,-4%
CC(OC(=O)CN1C(=O)NC2(CCCC2)C1=O)C(=O)Nc1cccc(Cl)c1Cl (stereo unspecified),23%,2%,10%,1%
Cc1cc(NC(=O)CCC(=O)N(Cc2ccco2)C(C(=O)NC2CCCCC2)c2cccs2)no1 (stereo unspecified),-8%,5%,?,-1%
Cc1c(NC(=O)CN2c3cccc4cccc(c34)S2(=O)=O)c(=O)n(-c2ccccc2)n1C,-19%,25%,-7%,1%
Cc1ccc(-c2cc(C(=O)N3CCCc4ccccc43)c3ccccc3n2)cc1,.,-3%,8.3µM*,-12%
O=C(c1ccc(Cl)c(S(=O)(=O)N2CCOCC2)c1)N1CCOCC1,51%,7%,7%,-2%
COc1ccccc1C(=O)NCCC(=O)Nc1cccc(S(=O)(=O)N2CCCC2)c1,?,2%,3.3µM*,-4%
